Test results reported in PubChem BioAssay (Tox21).
Results filed as inconclusive are left out. Where a call stands in place of a potency, no number is given. Activity calls are given as the source filed them. The call rests on the fitted dose curve; in most records, active means well fitted activation curve with a large enough effect in the repeat runs; inconclusive means weak or mixed curves; inactive means no such curve, though single readings can be large or run the other way.

The molecules below were run against Nuclear receptor subfamily 1 group I member 3 (Homo sapiens) (UniProt Q14994) (assay: qHTS assay to identify small molecule agonists of the constitutive androstane receptor (CAR) signaling pathway (AID 1224839; further: nearly all actives have a fitted effect of over 15% in size;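 on activation: HepG2 cells stably carrying human CAR and a CYP2B6 luciferase reporter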)). Details: HepG2 hCAR CYP2B6-luciferase, agonist mode, 24 h; series mostly up to 92.4 µM.
Outline: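 Luminescent ONE-Glo read-out after 24 hr, 37 C exposure of double-stable HepG2-CYP2B6-hCAR reporter cells to a 15-point compound series, in the presence of 0.75 uM PK11195 (final).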
Potency means the concentration at half of the fitted maximal effect.

Sequence of Nuclear receptor subfamily 1 group I member 3 (Homo sapiens) (Q14994 whole entry, looked up): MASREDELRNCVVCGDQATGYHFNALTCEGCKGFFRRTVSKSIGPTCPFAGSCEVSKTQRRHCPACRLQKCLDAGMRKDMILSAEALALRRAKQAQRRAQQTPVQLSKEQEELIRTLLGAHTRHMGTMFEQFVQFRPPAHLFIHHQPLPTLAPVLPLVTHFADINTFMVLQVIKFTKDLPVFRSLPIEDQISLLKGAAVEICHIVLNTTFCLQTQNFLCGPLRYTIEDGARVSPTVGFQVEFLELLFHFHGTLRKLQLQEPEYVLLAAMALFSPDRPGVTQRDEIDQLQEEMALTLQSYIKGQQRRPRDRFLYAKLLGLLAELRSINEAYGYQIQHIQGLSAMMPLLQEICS

Compound	Potency
CC(C)(C)c1nnc(NS(=O)(=O)c2ccccc2)s1	inactive
c1ccc(CC2=NCCN2)cc1	inactive
CCCCCCCCCCCCN(CCCCCCCCCCCC)CCCCCCCCCCCC	inactive
COC(C)(C)CCCC(C)CC=O (stereo not given)	inactive
C=CCS(=O)(=O)O	inactive
COCCCOCCCOC	inactive
NS(=O)(=O)c1ccc(C(=O)O)cc1	inactive
COc1c(N2C[C@@H]3CCCN[C@@H]3C2)c(F)cc2c(=O)c(C(=O)O)cn(C3CC3)c12	inactive
COC(=O)c1ccc(C)cc1C1=NC(C)(C(C)C)C(=O)N1 (stereo not given)	inactive
CS(=O)(=O)O	inactive
CC(=O)c1ccccc1O	inactive
Cc1ccc(C#N)cc1	inactive
O=C(O)c1ccccc1OP(=O)(O)O	inactive
O=c1[nH]c(=O)n([C@H]2C[C@H](O)[C@@H](CO)O2)cc1I	11.9 µM (active)
CC(C)NC(=O)NC(C)C	inactive
CCOC(=O)[C@H](CCc1ccccc1)N[C@@H](C)C(=O)N1[C@H](C(=O)O)C[C@@H]2CCC[C@@H]21	inactive
COc1cc(C(=O)N2CCCCCCC2)cc(OC)c1OC	inactive
O=C(O)CCCc1ccccc1	inactive

Compound	Potency
CO/N=C(/C(=O)N[C@@H]1C(=O)N2C(C(=O)OCOC(=O)C(C)(C)C)=C(C)CS[C@H]12)c1csc(N)n1	inactive
Cc1cc2c(cc1S(N)(=O)=O)S(=O)(=O)CCC2	inactive
Cc1cc(O)cc2c1O[C@](C)(CCC[C@H](C)CCC[C@H](C)CCCC(C)C)CC2	inactive
CCOC(=O)c1c(C)n(C)c2ccc(O)cc12	inactive
O=C(CCCN1CCN(c2ccccn2)CC1)c1ccc(F)cc1	inactive
CCS(=O)(=O)c1ccc(OC)c(C(=O)OC)c1	inactive
CC1=CC(C)C(C=O)CC1 (stereo not given)	inactive
CCOC(=O)C(=O)OCC	inactive
Cn1c(N)c(N=O)c(=O)n(C)c1=O	inactive
Cc1sccc1Br	inactive
CCCCCSCCCCC	inactive
CC(=O)OCC(=O)[C@@]1(O)CCC2C3CCC4=CC(=O)CC[C@]4(C)C3[C@@H](O)C[C@@]21C (stereo not given in full)	inactive
O=Cc1cccc([N+](=O)[O-])c1	inactive
CN(C(=O)c1c(O)c2ccccc2n(C)c1=O)c1ccccc1	inactive
CC(C)CCCC(C)N (stereo not given)	inactive
CCCCOCCOCCOCCCC	inactive
NS(=O)(=O)c1cc(C(=O)O)cc(N2CCCC2)c1Oc1ccccc1	inactive
